In all, about 310,000 compounds went through this assay and about 2,200 (0.71%) showed an effect of 50% or more. The effect is printed as a negative number. This is one part of a sample in which strong results are shown more often than they occur.
Target: human ether-à-go-go-related gene (hERG) potassium channel (human, UniProt Q12809)
Experiment: primary screen, population patch clamp on CHO cells stably expressing hERG; higher = less effect of the substance

Chain of human ether-à-go-go-related gene (hERG) potassium channel (Q12809 whole entry, looked up): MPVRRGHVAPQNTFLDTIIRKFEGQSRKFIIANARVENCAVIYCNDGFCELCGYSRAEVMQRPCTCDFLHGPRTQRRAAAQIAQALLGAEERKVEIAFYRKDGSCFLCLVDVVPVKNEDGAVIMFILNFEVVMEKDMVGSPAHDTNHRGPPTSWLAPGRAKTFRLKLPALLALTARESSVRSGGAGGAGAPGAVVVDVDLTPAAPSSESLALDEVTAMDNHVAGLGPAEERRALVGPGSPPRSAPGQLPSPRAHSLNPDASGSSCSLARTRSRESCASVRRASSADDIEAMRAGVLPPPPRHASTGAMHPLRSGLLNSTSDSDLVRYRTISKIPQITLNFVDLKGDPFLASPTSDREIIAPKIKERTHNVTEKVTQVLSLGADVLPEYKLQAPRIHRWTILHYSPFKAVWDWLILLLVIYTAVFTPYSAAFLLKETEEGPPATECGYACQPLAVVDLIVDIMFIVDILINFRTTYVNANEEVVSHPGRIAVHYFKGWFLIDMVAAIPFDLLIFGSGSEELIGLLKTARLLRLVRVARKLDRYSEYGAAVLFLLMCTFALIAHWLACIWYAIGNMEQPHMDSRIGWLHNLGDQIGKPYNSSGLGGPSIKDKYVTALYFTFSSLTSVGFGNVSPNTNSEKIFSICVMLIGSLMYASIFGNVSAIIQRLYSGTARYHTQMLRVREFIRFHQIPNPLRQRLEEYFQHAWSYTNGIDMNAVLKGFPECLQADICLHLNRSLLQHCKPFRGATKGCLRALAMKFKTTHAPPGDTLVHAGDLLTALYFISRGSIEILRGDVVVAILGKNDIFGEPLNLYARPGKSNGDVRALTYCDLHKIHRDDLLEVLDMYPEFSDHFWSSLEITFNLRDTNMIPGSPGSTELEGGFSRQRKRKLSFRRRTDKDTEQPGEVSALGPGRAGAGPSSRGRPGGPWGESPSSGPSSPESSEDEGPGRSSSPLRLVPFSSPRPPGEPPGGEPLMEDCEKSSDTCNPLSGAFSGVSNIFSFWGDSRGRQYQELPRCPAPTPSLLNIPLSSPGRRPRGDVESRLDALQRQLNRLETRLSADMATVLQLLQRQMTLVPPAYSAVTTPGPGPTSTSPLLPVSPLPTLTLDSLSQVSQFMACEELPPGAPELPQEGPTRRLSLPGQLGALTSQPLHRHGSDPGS

SMILES	hERG current change (%, negative = inhibition) at 1uM [%]
COc1ccc(/C=C2\Oc3cc(OC(=O)N4CCOCC4)ccc3C2=O)cc1	3.7
COc1cccc(-c2cccc(NC(=O)C3CCN(C4CCOCC4)CC3)c2)c1	-14.6
COc1ccc(N(CC(=O)NC2CCCCC2)S(=O)(=O)c2c(C)[nH]c(=O)[nH]c2=O)cc1	15.2
COc1cccc(OCC(=O)N2CCC3(CC2)CC(=O)c2ccccc2O3)c1	-5.23
NC(=O)C1(N2CCCCC2)CCN(CC(=O)Nc2cc(Cl)ccc2Cl)CC1	-55.3
CC[n+]1c(/C=C/C=C/N(C(C)=O)c2ccccc2)sc2cc(OC)ccc21.[I-]	7.77
O=C(CN1CCCCCC1)Nc1ccc(Cl)cn1	6.51
Cc1ccc(-n2nnnc2SCC(=O)Nc2ccccc2-c2ccccc2)cc1C	2.73
CCCCCCCN1CCC(=O)N([C@H](CO)Cc2ccccc2)CC1	-77.2
CCN1CCN(c2ccc([N+](=O)[O-])cc2C#N)CC1	-49.8
N#CCCn1cc(C(=O)Nc2ccc([N+](=O)[O-])cc2)c(-c2ccccc2)n1	-67.8
CC1CC(C)CN(C(=O)c2cc3cc(Br)cc(Br)c3o2)C1 (stereo not shown)	11.6
O=C(CN1CCC(C(=O)c2ccc(F)cc2)CC1)Nc1ccccc1	-10.5
Nc1c(-c2ccc(Cl)cc2)cnc2c(-c3ccccc3)cnn12	18.5
COc1cccc(CC2(CO)CCCN(Cc3ccccc3-c3ccco3)C2)c1 (stereo not shown)	-55.6
O=C(Nc1ccnn1C1CCN(C/C=C/c2ccccc2)CC1)C1CCCC1	-78.4
COc1ccc(OC)c(NC(=O)C2CCN(c3cc(-c4ccccc4)nc4ncnn34)CC2)c1	-2.67
O=C(NCCCCCCNC(=O)NCc1ccco1)NCc1ccco1	6.09
Cc1ccc(NC(=O)CN(c2ccc(Cl)cc2)S(=O)(=O)c2cc([N+](=O)[O-])ccc2Cl)cc1	7.07
COC(=O)c1ccccc1NC(=O)CN1CCCCC1	32.9
N#Cc1ccccc1OCc1cccc(S(=O)(=O)N2CCOCC2)c1	11.3
COc1cccc(C(=O)N2CCN(C(=O)COc3ccc4ccccc4c3)CC2)c1	-3.85
CCCc1cc(=O)[nH]c(SCC(=O)NC)n1	-0.511
Cc1cc(C)cc(-n2ncc3c2CCCC3NC(=O)c2csnn2)c1 (stereo not shown)	-84

SMILES	hERG current change (%, negative = inhibition) at 1uM [%]
c1ccc(-c2nn3nnnc3c3ccccc23)cc1	-82.9
CCN(CC)CC(O)CN(c1ccccc1)S(=O)(=O)c1ccc2ccccc2c1.Cl (stereo not shown)	-78.5
CC(=O)c1ccc(S(=O)(=O)Nc2ccccc2C(=O)NC2CC2)cc1	9.72
COc1cc(CN2CCN(CCCc3ccccc3)CC2CCO)cc(OC)c1 (stereo not shown)	-46.8
Cc1ccccc1N1CCN(C2CCCN(C(=O)c3ccc(Cl)s3)C2)CC1 (stereo not shown)	1.61
Cn1c(C(=O)NCCCN2CCCCC2)cc2sccc21	-13.7
COc1ccc(NC(=S)N2CCC(NC(=O)c3ccc(OC)cc3)CC2)cc1	11.3
CCOC(=O)C1CCN(S(=O)(=O)c2cc(F)ccc2OC)CC1	8.83
COc1ccc(OCC(O)Cn2c(=N)n(CCN3CCOCC3)c3ccccc32)cc1.Cl (stereo not shown)	-10.5
COc1ccc(N2CCN(C(=O)C3CCCN(S(=O)(=O)c4ccc(F)cc4)C3)CC2)cc1 (stereo not shown)	-7.16
O=C1C=C(N2CCCCC2)C2(CCCCC2)O1	10.8
COc1ccc(-n2c(-c3ccc(Br)cc3)c[n+]3c2CCc2ccccc2-3)cc1.[Br-]	-90.6
O=C(CCS(=O)(=O)Cc1ccccc1)N1CCc2ccccc2C1	8.69
CC(C)Oc1ccc(CN2CCC(n3nccc3NC(=O)CCc3ccccc3)CC2)cc1	-86.3
CCO.CN1CC=C2C(C#N)=C(N)C(C#N)(C#N)[C@H](c3ccoc3)[C@H]2C1	6.1
CCOc1ccc(C(=O)N2CCC(C(=O)c3ccc4c(c3)OCCO4)CC2)cc1	-61.5
O=C(NCc1cccs1)c1ccccc1	7.23
Cc1cccc(CN2CCCC(C(=O)c3ccc(C(F)(F)F)cc3)C2)n1 (stereo not shown)	-40
COc1cc(C)nc(N(C)S(=O)(=O)c2ccccc2Cl)n1	7.72
O=C(Cc1ccc(F)cc1)N1CCN(c2ccc([N+](=O)[O-])cc2)CC1	-45.8
CC(C)Cn1cnc2c(c(-c3ccccc3)c(-c3ccccc3)n2Cc2ccco2)c1=N	-26.2
COc1ccc(-n2ccnc2CN2CCCC(CO)(Cc3cccc(OC)c3)C2)cc1 (stereo not shown)	0.509
CCN1CCN(CC2COc3ccccc3O2)CC1.Cl (stereo not shown)	7.79
COc1ccc(C(=O)N(C)C2CCCN(Cc3ccccc3F)C2)cc1OC (stereo not shown)	10.2

SMILES	hERG current change (%, negative = inhibition) at 1uM [%]
CC1CCCC(C)N1C(=O)COC(=O)CCC1CCCC1 (stereo not shown)	9.29
CCN(CC)CCN1c2ccccc2Sc2ccccc21.O=C(O)C(=O)O	-3.5
CC(OC(=O)c1cccs1)C(=O)NC1CC1 (stereo not shown)	7.03
OC(COc1ccc(OCC(O)CN2CCN(Cc3ccccc3)CC2)cc1)CN1CCN(Cc2ccccc2)CC1 (stereo not shown)	6.14
CCCCOc1ccc(CSC2=NCCN2)cc1[N+](=O)[O-].Cl	-22.3
CCc1cc(C(=O)COc2ccc(F)cc2)c(O)cc1O	5.76
CCOc1ccc(S(=O)(=O)N(CC(=O)NCc2cccnc2)c2ccc(F)cc2)cc1	-67.2
CNc1nc2cc([N+](=O)[O-])c([N+](=O)[O-])cc2nc1NC	-3.16
COc1ccc(Cl)cc1C(=O)N1CCC2(CC1)CC(=O)c1ccccc1O2	-71.7
COc1cc(/C=N\NC(=O)C(C)(C)O)ccc1OC/C=C/c1ccccc1	13
O=C(NCc1ccncc1)/C(=C\c1ccc(F)cc1)NC(=O)c1ccccc1	-52.3
Cc1ccc(C(=O)Nc2nc3ccccc3n2CCN2CCCC2)cc1	-19.5
CS(=O)(=O)N1CCc2cc(-c3csc(NC(=O)Cc4cccs4)n3)ccc21	-5
COc1ccc2c3c(c(=O)oc2c1OCC(=O)O)CCCC3	23.8
Cc1ccc(S(=O)(=O)N(CC(=O)O)Cc2ccccc2F)cc1	6.83
Cc1ccc(N/C(N)=N/c2nc(C)cc(C)n2)cc1	-24.7
CC(C)Oc1ccc(N2CC(C(=O)Nc3ccc(N4CCOCC4)cc3)CC2=O)cc1 (stereo not shown)	24.6
CN(C)/C=N/c1cc(=O)[nH]c(=O)n1CC1CC1	17.1
COC(=O)C(NC(C)=O)(Nc1ccc(C)cn1)C(F)(F)F (stereo not shown)	21.1
CCCCN(C)CCCNC(=O)C1CCC(CNS(=O)(=O)c2c(C)cc(C)cc2C)CC1 (stereo not shown)	-76.3
CCOc1ccc(C(=O)Nc2c(C(=O)N3CCC(N4CCCCC4)CC3)oc3ccccc23)cc1	-82
CC1CCC(C(C)C)C(OC(=O)C[n+]2cc(-c3ccc(Cl)cc3)n3c2CCCCC3)C1.[Cl-] (stereo not shown)	-19.9
NNC(=O)C1CC(O)CN1S(=O)(=O)c1ccc(Cl)cc1 (stereo not shown)	6.56
N=c1c2c(-c3ccccc3)c(-c3ccccc3)n(Cc3ccco3)c2ncn1CCCn1ccnc1	-63.6

SMILES	hERG current change (%, negative = inhibition) at 1uM [%]
COc1ccc(CN2CCC(Oc3ccc(C(=O)NCc4ccccn4)cc3)CC2)c(F)c1	7.46
CCCNC(=O)C1CCN(c2cc(-c3ccccc3)nc3ncnn23)CC1	-65.6
O=C(CCSc1nc2ccccc2o1)N1CCOCC1	8.39
O=C(CSc1cccc[n+]1[O-])C12CC3CC(CC(C3)C1)C2	6.16
CNC(C)Cc1ccccc1Sc1ccc(O)cc1.Cl (stereo not shown)	-21.1
Cc1ccc(C)c(-n2c(C)nc3ccccc3c2=O)c1	13.2
O=Cc1ccc(-n2nncc2-c2ccc([N+](=O)[O-])cc2)cc1	-12.4
COc1cc(CNCCc2ccc(S(N)(=O)=O)cc2)ccc1OCc1ccc(Cl)cc1.Cl	-1.77
CN1C2C=C(N(C(=O)c3ccc(Cl)cc3)c3ccccc3)CC1CC2.Cl (stereo not shown)	-69.8
CC(=O)N1CCN(C2=NC(=O)C(=C3CCCCC3)S2)CC1	-2.21
COc1ccc(NC(=O)CN2CCN(CC(=O)Nc3ccc(F)cc3)CC2)cc1Cl	-88.6
Cc1noc(C)c1C(=O)Nc1nc2ccc(F)cc2s1	2.2
CCOC(=O)c1ccc2c(c1)n(CCCS(=O)(=O)[O-])c(/C=C/c1ccc(Cl)cc1)[n+]2CC	-7.29
CCOc1ccc(CCNC(=O)c2ccc(=O)[nH]c2)cc1OCC	4.91
O=C1N(Cc2cccc(Cl)c2)C[C@@H]2C[C@@H](c3cccc4ncccc34)N3CCC[C@@]123	-2.07
CC(C)CN1CCC(=O)N([C@H](CO)c2ccccc2)CC1	12.6
CCOC(=O)Cc1[nH]nc2c1C(c1cc(OC)ccc1OC)C(C#N)=C(N)O2 (stereo not shown)	14.9
CCc1nc2ccc(C(=O)N3CCN(c4ccc([N+](=O)[O-])cc4)CC3)cc2nc1CC	-38.2
C/C=C(/C)C(=O)O[C@@H]1c2c(ccc3ccc(=O)oc23)OC(C)(C)[C@@H]1OC(=O)/C(C)=C\C	9.46
CC(C)CCN1CCN(Cc2cccn2-c2cccnc2)CC1CCO (stereo not shown)	-9.84
CC(C)(C)C(=O)Cn1c(NCCCl)nc2ccccc21.Cl	13.8
Cc1cc2nc(-c3ccc(=O)[nH]c3)n(C)c2cc1C	11
